D1 PAM = enhances dopamine response at the human D1 receptor; P21728; HEK293 TREx D1 cells, calcium flux, dopamine EC20 potentiation; potentiation, % at 10 µM; actives 0.036% (n = 360,000); AID 504651; in the data active means potentiation above about 30%; further: 0% is about no effect
Target sequence (P21728 whole entry, looked up): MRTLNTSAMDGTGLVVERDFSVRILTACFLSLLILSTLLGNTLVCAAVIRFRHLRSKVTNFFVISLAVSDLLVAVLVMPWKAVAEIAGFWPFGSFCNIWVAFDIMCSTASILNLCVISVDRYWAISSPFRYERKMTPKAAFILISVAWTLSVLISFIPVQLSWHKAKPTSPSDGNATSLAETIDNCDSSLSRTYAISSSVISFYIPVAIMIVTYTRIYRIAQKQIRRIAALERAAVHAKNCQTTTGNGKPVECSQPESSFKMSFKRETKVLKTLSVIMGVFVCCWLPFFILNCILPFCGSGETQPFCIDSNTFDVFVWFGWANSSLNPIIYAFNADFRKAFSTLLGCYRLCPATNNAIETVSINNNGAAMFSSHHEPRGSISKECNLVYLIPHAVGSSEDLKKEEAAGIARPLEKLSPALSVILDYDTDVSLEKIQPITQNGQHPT
D1 antag = antagonists of human D1 dopamine receptor; P21728; HEK293 TREx D1 cells, calcium flux, dopamine EC80; active compounds read low; activity change, negative = inhibition, % at 10 µM; actives 3.2% (n = 360,000); AID 504652; in the data active means activity change below about -30%; further: on the % scale 0 is the no-effect control and ±100 the full control effect
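Tetracycline-induced HEK293 T-REx cells with force-coupled D1 receptor were loaded with a no-wash calcium dye. Compound was added after a 10 s baseline and read kinetically for 180 s; EC80 dopamine was then added and calcium flux followed another 180 s.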
TRHR PAM = allosteric enhancers of human TRH receptor; P34981; TRHR cells, fluo-8 calcium fluorescence, EC20 TRH enhancement; enhancement, % at 2 µM; actives 0.66% (n = 360,000); AID 493056; in the data active means enhancement above about 30%; further: 0% is about no effect
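TRHR-expressing cells loaded with fluo-8 calcium dye were read kinetically (ex 480/em 530) during compound addition, then stimulated with an EC20 of TRH (10 nM final). Enhancement of the Gq-mediated intracellular calcium response was scored.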
D1 ag = human D1 receptor agonism; HEK293 T-REx D1 cells, calcium flux, agonist mode; activation, % at 2 µM; actives 1% (n = 360,000); further: 0% is about no effect
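Agonism was scored from calcium flux recorded over 180 s (1 read/s) after pintool compound addition, following a 10-cycle baseline. Cells were inducible force-coupled HEK293 TREx D1, plated overnight at 30 C and loaded with no-wash calcium dye.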
TRHR agonist = activates the human TRH receptor; AID 493084; P34981; TRHR cells, calcium flux fluo-8, FDSS agonist mode; actives 0.18% (n = 360,000); activation, % at 2 µM; further: 0% is about no effect
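TRHR-expressing cells, plated overnight in medium with 10% serum, were loaded with fluo-8 calcium dye at room temperature. After a 10 s baseline, library compound was pin-added and calcium release was recorded kinetically (ex 480/em 530) as agonist response.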
Numbers without * were called inactive. This is a sample that favours compounds with a hit; in the whole collection about 4.7% have one here. Unless noted, no stated cut-off is given here; in the data, active means activation above about 30%; inactive means the rest.

SMILES | D1 PAM | D1 antag | TRHR PAM | D1 ag | TRHR agonist
CC(=O)c1c(C)[nH]c(C(=O)OCC(=O)c2c[nH]c3ccccc23)c1C | -3 | -31* | -1 | 4 | 0
O=C(Nc1nc2ccccc2s1)c1ccccc1 | 3 | -3 | 2 | 1 | 1
O=C(CCCN1C(=O)c2ccccc2C1=O)Oc1ccc(F)cc1 | -6 | -32* | 1 | 0 | 0
Cc1ccc(Cl)cc1NC(=O)Cn1nnc2sc3c(c2c1=O)CCC(C(C)(C)C)C3 (stereo unspecified) | 0 | -8 | -1 | 0 | 1
N#C/C(=C\C1CC=CCC1)c1nc2ccccc2[nH]1 (stereo unspecified) | -10 | -35* | -6 | 22 | 0
Cc1cccc(CCNC(=O)C2CCCN(S(=O)(=O)c3ccc4c(c3)oc(=O)n4C)C2)c1 (stereo unspecified) | -3 | -50* | -5 | -1 | -2
Cc1ccc2oc(=O)c3cnn(CC(=O)N4CCN(c5ccc(F)cc5)CC4)c3c2c1 | -2 | 4 | -1 | 3 | 1
Cc1ccc(C)c(Cn2c(=O)n(C(C)C)c(=O)c3oc4ccccc4c32)c1 | -2 | -80* | 12 | 0 | 1
CC1CCCCC1NS(=O)(=O)c1ccc(S(=O)(=O)N2CCN(CCC#N)CC2)cc1 (stereo unspecified) | -9 | -35* | -9 | 5 | 1
CC(C)CCNC(=O)c1ccc2c(c1)NC(=O)C(CS(=O)(=O)Cc1cccc(Br)c1)N2 (stereo unspecified) | -10 | -42* | 0 | 5 | -2
COc1ccc(-n2c(-c3ccccc3F)nc3c(cnn3-c3ccc(C)cc3)c2=O)cc1 | -1 | -31* | 8 | 6 | 1
C=CCN1C(=O)/C(=C/c2ccc(OC(C)=O)c(OCC)c2[N+](=O)[O-])SC1=S | -7 | -31* | -2 | 30 | 4
CC(C)CCC(CCNCc1ccccn1)c1ccc2c(c1)OCO2 (stereo unspecified) | 6 | -15 | -17 | 30* | 1
O=[N+]([O-])c1nn(-c2ccc(Cl)cc2)n(O)c1=NCc1ccncc1 | -5 | -42* | -6 | 5 | -2
CCOC(=O)c1cc(-c2ccc(OC)c(S(=O)(=O)N3CCN(c4ccccc4)CC3)c2)on1 | -3 | -5 | 3 | 3 | 1
CN(C(=O)CSc1nc2ccc(NC(=O)c3ccccc3)cc2s1)c1ccccc1 | 0 | -2 | -8 | -2 | -1
COc1cc(-c2noc(C)c2-c2ccc(N(C)C)nc2)cc(OC)c1OC | 0 | -59* | -2 | 89* | 17
Cc1c(NC(=S)NC(=O)c2cc3ccccc3o2)cccc1C(=O)O | -2 | -4 | 0 | 6 | 1
COCCCn1c(-c2ccc(S(=O)(=O)N3CCOCC3)cc2)csc1=Nc1ccccc1 | 0 | -2 | -2 | 1 | 0
COc1ccc(NC(=O)c2noc3c2CCCC3)cc1Cl | -2 | -7 | -4 | 3 | 2
COc1ccc(C(=O)OCCCN(C)C)cc1OC | 1 | -3 | 1 | 3 | 0
CCCc1nc2oc3ccccc3c(=O)c2c(=O)n1-c1ccc(C)cc1 | 1 | 6 | -3 | 37* | 12
COc1cccc(C(=O)NCCSc2c(-c3ccc(F)cc3)[nH]c3ccccc23)c1OC | 1 | 2 | 2 | 0 | 1
CC(C)Oc1ccc(CCC(=O)NNC(=S)Nc2ccccc2)cc1 | -2 | -31* | -2 | 9 | -1
CC(C)CC(=O)Nc1cccc(C(C)O)c1 (stereo unspecified) | -3 | -31* | 0 | 2 | 0
SMILES | D1 PAM | D1 antag | TRHR PAM | D1 ag | TRHR agonist
CCOC(=O)c1sc(=S)n(C)c1N | -7 | -33* | 1 | 2 | 0
COc1cccc(NC(=O)Nc2ccc(CC(=O)O)cc2)c1 | -1 | 2 | 7 | 1 | 0
Cc1[nH]c(=O)c(C#N)c(C)c1Cc1ccc(Cl)cc1Cl | 6 | -62* | 0 | 0 | -1
CCOC(=O)c1sc(NC(=O)CN2C(=O)NC3(CCCCCCC3)C2=O)c(C(=O)OCC)c1C | 5 | 9 | -2 | 2 | -1
CC(=O)Nc1ccc(NC(=O)C(Cc2ccccc2)N2Cc3ccccc3C2=O)cc1 (stereo unspecified) | 0 | 3 | 1 | -1 | 0
Cc1nc2ccc(-c3ccccc3)cc2o1 | -3 | -46* | -7 | 1 | 0
COC(=O)c1ccc(C(=O)OC)c(NC(=O)COC(=O)c2ccc(OC)c(OC)c2OC)c1 | -5 | -86* | -5 | 0 | 0
COc1ccc(-c2cn3cccnc3n2)cc1NC(=O)c1cc(C)cc(C)c1 | 2 | -87* | -4 | -1 | 0
O=C(Nc1ccccc1F)c1oc2ccccc2c1NC(=O)c1c(F)cccc1F | 3 | 3 | -4 | 4 | 0
CN(C1CCS(=O)(=O)C1)S(=O)(=O)c1cccs1 (stereo unspecified) | -4 | -5 | -2 | 1 | 0
COc1ccc(NS(=O)(=O)c2ccc(-n3nnc4ccccc43)c([N+](=O)[O-])c2)cc1 | -11 | -3 | -9 | 36* | 2
CC(=O)Nc1cccc(OCCCNC(=O)c2cccc3ccccc23)c1 | -4 | -12 | -3 | 2 | -1
CCc1cc(=O)oc2cc(O[C@@H]3O[C@H](CO)[C@@H](O)[C@H](O)[C@H]3O)c(Cl)cc12 | -3 | 26 | 33* | 3 | 1
N#C/C(=C\c1ccccc1)c1nc(-c2cc3c(ccc4ccccc43)oc2=O)cs1 | 0 | -4 | -3 | 2 | -1
COc1ccccc1C(=O)Nc1ccc2nc(SCCOc3ccccc3C)sc2c1 | 1 | -22 | 10 | 11 | -1
O=C(CSc1cn(CCNC(=O)c2c(F)cccc2F)c2ccccc12)Nc1ccccc1F | -4 | 9 | -6 | 0 | -2
Cc1cccc2c1-c1sc(C(=O)Nc3ccccc3C(N)=O)cc1CO2 | -4 | 9 | -5 | 0 | 0
CCN(CC)S(=O)(=O)c1ccc(N2CCN(S(=O)(=O)c3ccccc3C#N)CC2)nc1 | -5 | -83* | -5 | 3 | 1
COc1ccc(CCCNC(=O)C2CCC(=O)N(Cc3ccc(Cl)cc3)C2)cc1 (stereo unspecified) | -4 | -6 | -8 | 5 | 0
Cc1ccc(NCc2nnc(SCC(N)=O)o2)c(C)c1 | -1 | -9 | -5 | 2 | 0
Cn1c(=O)oc2cc(S(=O)(=O)NCCN3CCN(c4ccccc4F)CC3)ccc21 | -10 | -75* | -10 | 2 | -1
COCCCNC(=O)C1CCN(c2nc(C)cc(C)n2)CC1 | 1 | 24 | 36* | 2 | 1

High-throughput results from PubChem.
